Results filed as inconclusive are left out. Where a call stands in place of a potency, no number is given. Calls of active or inactive are those of the source. Calls come from the whole dose curve; as a rule, active = well fitted activation curve with a large enough effect; inconclusive = small, poorly fitted or top-dose-only effect; inactive = flat fitted curve, though single readings scatter.

This passage reports Potency results from PubChem BioAssay AID1224854 (National Center for Advancing Translational Sciences (NCATS), 2016).

The nature of this test: Cell viability assay for measurement of the protective activity of small molecules against cell death caused by Zika virus infection in human astrocytoma cells. To be noted: SNB-19 Zika virus cytoprotection, ATP luminescence, 72 h; series mostly up to 46.1 µM. Summed up: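 Percent inhibition of Zika-induced cell death derived from ATP-content luminescence after 72 h at 37 C. Compounds were added to SNB-19 cells 1 h before virus at 2 FFU/cell.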
Take `CCN1/C(=C/C=C/c2sc3ccccc3[n+]2CC)Sc2ccccc21`: the Potency entry was “inactive”.
For `COc1ccc2nc(NC(=O)Nc3ccccc3)sc2c1` the value was “inactive”; for `CNC1[C@H](O)C(O[C@@H]2C(O)C(O[C@H]3O[C@H]([C@@H](C)NC)CC[C@H]3N)[C@@H](N)C[C@H]2N)OC[C@]1(C)O` (some centres undefined), “inactive”.
`O=C(O)c1ccccc1NCCc1ccccc1`: the Potency entry was “inactive”.
For `CC(C(=O)O)c1ccc(C(=O)c2cccs2)cc1` (centres undefined), the Potency entry was “inactive”.
As for `O=C(Nc1ccc(C(=O)O)c(O)c1)c1ccccc1`, the Potency result is “inactive”.
With `O=c1cc(-c2ccccc2)oc2cc(O)cc(O)c12`, the Potency result is “inactive”.
In the case of `COc1cccc(-c2ccc(NC(=O)C3=C(C(=O)O)CCC3)c(F)c2)c1`, the Potency entry is “inactive”.
As for `O=C(CS)Nc1ccccc1`, the Potency result was “inactive”.
`Cc1c(NC(=O)c2ccc(C(C)(C)C)cc2)cccc1-c1cn(C)c(=O)c(Nc2ccc(C(=O)N3CCOCC3)cc2)n1`: the Potency was 21.8 µM (active).
For `Oc1ccc(/C=C/c2cc(O)cc(O)c2)cc1` the value was “inactive”; for `O=C(O)[C@H](CC(=O)N1C[C@@H]2CCCC[C@H]2C1)Cc1ccccc1`, “inactive”; for `CC(=O)OC(C)OC(=O)C(C)c1ccc(-c2ccccc2)c(F)c1` (centres undefined), “inactive”.
With `Cc1cc(O)c2c(c1)C(=O)c1cc(O)cc(O)c1C2=O`, the Potency entry was “inactive”.
For `COc1cccc2c1C(=O)c1c(O)c3c(c(O)c1C2=O)C[C@@](O)(C(=O)CO)C[C@@H]3O[C@H]1C[C@H](N)[C@H](O[C@@H]2CCCCO2)[C@H](C)O1` the value was “inactive”; for `Nc1ncnc2c1ncn2[C@@H]1O[C@@H](CO)[C@H](O)[C@H]1O`, “inactive”; for `CC(=O)Oc1ccccc1C(=O)Nc1ncc([N+](=O)[O-])s1`, 31.6 µM (active).
Next, `O=S(=O)(O)c1ccc2nc(-c3ccccc3)[nH]c2c1`: “inactive”.
Next, `COc1ccc(-c2cc(=S)ss2)cc1`: “inactive”; `O=c1oc2cc(O)ccc2s1`: “inactive”.
Take `O=C(C=CC=Cc1ccc2c(c1)OCO2)N1CCCCC1`: the Potency entry was “inactive”.
For `c1ccc2[nH]c(-c3cscn3)nc2c1`, the Potency entry was “inactive”.
For `Cc1cc(O)c2ccccc2c1O` the value was “inactive”.
On to `COc1ccc(NC(=O)/C=C/c2ccc(Cl)cc2)cc1`, for which the Potency entry is “inactive”.
With `CCCCCCCCCCCC(=O)[O][Sn]([CH2]CCC)([CH2]CCC)[O]C(=O)CCCCCCCCCCC`, the Potency entry is “inactive”.
Take `Cc1ccc2c(n1)Oc1ccc(C(C)C(=O)OCC(=O)N(C)C)cc1C2` (centres undefined): the Potency result was “inactive”.
As for `Nc1c(S(=O)(=O)O)cc(Nc2ccc(Nc3nc(Cl)nc(Nc4ccc(S(=O)(=O)O)cc4)n3)c(S(=O)(=O)O)c2)c2c1C(=O)c1ccccc1C2=O`, the Potency result is “inactive”.
For `O=C(O)c1ccccc1Nc1cccc(C(F)(F)F)c1`, the Potency result was “inactive”.
On to `C[C@@H]1CCN(C(=O)CC#N)C[C@H]1N(C)c1ncnc2[nH]ccc12`, for which the Potency entry is “inactive”.
Next, `C[C@@H](O[C@H]1OCCN(Cc2n[nH]c(=O)[nH]2)[C@@H]1c1ccc(F)cc1)c1cc(C(F)(F)F)cc(C(F)(F)F)c1`: “inactive”.
As to `Cc1csc(NC(=O)c2sc3nc4c(c(C(F)(F)F)c3c2N)CCC4)n1`, the Potency entry was “inactive”.
Turning to `CCCCC1C(=O)N(c2ccccc2)N(c2ccc(O)cc2)C1=O` (centres undefined), the Potency was 19.5 µM (active).
Consider `O=C1c2ccccc2C(=O)c2c1ccc(O)c2O`, for which the Potency entry is “inactive”.
With `CCCCCCCC/C=C/C(=O)O`, the Potency entry was “inactive”.
